# Results filed as inconclusive are left out. A structure can be active in one record and inactive in another. The source made the active and inactive calls. The calls were made as follows: active = hit-call score of the fitted dose curve at least 0.9, where 1 is the maximum; inconclusive = response in the unintended direction; inactive = score below 0.9.
# Tests used:
# [1] = ATG_XTT_Cytotoxicity: Cytotoxicity Assessment in the Attagene TRANS-FACTORIAL HepG2 Assay (AID 2283584)
# Procedure, shortened: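 HepG2 human liver cells, transiently transfected with multiple GAL4-UAS reporter units, were dosed and read at 24 h by XTT as cell number. Loss of signal was fitted relative to DMSO negative control baseline.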
# [2] = target: Cellular tumor antigen p53 (Homo sapiens) (UniProt P04637); test: TOX21_p53_BLA_p3_ratio: Tox21 HCT-116 p53 Agonism Beta-lactamase Assay, Ratio, Phase 3 (AID 2283596)
# Chain of Cellular tumor antigen p53 (Homo sapiens) (P04637 whole entry, looked up): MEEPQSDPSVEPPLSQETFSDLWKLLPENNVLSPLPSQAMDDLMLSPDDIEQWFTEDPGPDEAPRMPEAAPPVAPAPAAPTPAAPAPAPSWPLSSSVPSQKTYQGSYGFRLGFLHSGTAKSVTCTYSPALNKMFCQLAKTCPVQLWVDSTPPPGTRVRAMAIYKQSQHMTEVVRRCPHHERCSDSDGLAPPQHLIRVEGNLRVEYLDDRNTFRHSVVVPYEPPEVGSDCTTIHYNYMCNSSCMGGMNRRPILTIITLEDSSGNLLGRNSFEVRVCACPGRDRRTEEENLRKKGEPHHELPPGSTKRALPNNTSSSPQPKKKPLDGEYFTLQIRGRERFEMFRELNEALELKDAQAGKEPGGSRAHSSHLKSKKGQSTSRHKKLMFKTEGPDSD
# Procedure, shortened: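 HCT116 p53-bla cells (4000/well) given compound in DMSO (217-fold dilution) after 5 h, incubated 16 h at 37C. CCF4-AM substrate 2 h at room temperature; 460/530 nm emission ratio, gain fitted against DMSO.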
# [3] = TOX21_p53_BLA_p4_viability: Viability Assessment in the Tox21 HCT-116 p53 Agonism Beta-lactamase Assay, Phase 4 (AID 2283597);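 also: hits lower the luminescence signal meaning cytotoxicity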
# Procedure, shortened: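 HCT116 p53-bla cells (4000/well) rested 5 h at 37C, then received compounds in DMSO (217-fold dilution) for 16 h at 37C, 5% CO2. CellTiter-Glo was added after the CCF4-AM read, and luminescence was read after 30 min at room temperature.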
# [4] = TOX21_p53_BLA_p3_viability: Viability Assessment in the Tox21 HCT-116 p53 Agonism Beta-lactamase Assay, Phase 3 (AID 2283593);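 also: cells exposed to compound for 16 h before reading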
# Procedure, shortened: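 Cellular ATP was quantified by CellTiter-Glo luminescence, read after 30 min at room temperature. Beforehand, HCT116 cells (4000/well) received compound 5 h post-seeding, 217-fold diluted from DMSO, then incubated 16 h at 37C.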
# [5] = TOX21_p53_BLA_p2_viability: Viability Assessment in the Tox21 HCT-116 p53 Agonism Beta-lactamase Assay, Phase 2 (AID 2283591);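 also: compound exposure lasted 16 h at 37 °C; actives lower the ATP signal meaning cytotoxicity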
# Procedure, shortened: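 Cytotoxicity readout: CellTiter-Glo ATP luminescence, 30 min at room temperature, after the beta-lactamase read. Cells were HCT116 exposed 16 h at 37C to compounds pin-transferred at 217-fold dilution from DMSO stocks.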
# [6] = target: Cellular tumor antigen p53 (Homo sapiens) (UniProt P04637); test: TOX21_p53_BLA_p2_ratio: Tox21 HCT-116 p53 Agonism Beta-lactamase Assay, Ratio, Phase 2 (AID 2283592)
# Procedure, shortened: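 HCT116 cells carrying a p53-responsive beta-lactamase reporter were plated, incubated 5 h at 37C, then dosed with compounds in DMSO (217-fold dilution) for 16 h. CCF4-AM substrate was added for 2 h at room temperature; the 460/530 nm emission ratio gave gain-of-signal activity relative to DMSO.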
compound,measurement,setting,value
CC(=O)OC(C)(C)C1CC=C(C)CC1 (centres undefined),outcome,[1],inactive
same,outcome,[2],inactive
CCCCCCCCCCOC(=O)c1ccccc1C(=O)OCCCCCCCC,outcome,[1],inactive
same,outcome,[3],inactive
CC(=O)C1=C(C)[C@@H]2C[C@@]3(C1)[C@H](C)CC[C@H]3C2(C)C,outcome,[1],inactive
same,outcome,[4],inactive
CC(C)N1C(=O)c2ccccc2C1=O,outcome,[5],inactive
same,outcome,[6],inactive
NCCN1CCNCC1,outcome,[5],inactive
same,AC50,[6],0.000307 µM (active)
same,outcome,[6],inactive
same,outcome,[4],inactive
C/C=C(\C)C(=O)OC/C=C(\C)CCC=C(C)C,outcome,[1],inactive
same,outcome,[6],inactive
same,outcome,[2],inactive
CC(C)(O)C(=O)c1ccc(OCCO)cc1,outcome,[1],inactive
same,outcome,[6],inactive
same,outcome,[2],inactive
C=C(C)C(=O)OCCC[Si](OC)(OC)OC,outcome,[5],inactive
same,outcome,[6],inactive
same,outcome,[4],inactive
same,outcome,[2],inactive
same,outcome,[3],inactive
CCCCCCCC(=O)N(C)C,outcome,[5],inactive
same,outcome,[6],inactive
same,outcome,[4],inactive
CC(CO)c1ccccc1 (centres undefined),outcome,[5],inactive
same,outcome,[6],inactive
same,outcome,[4],inactive
CC/C=C\CCOC(C)OCC (centres undefined),outcome,[1],inactive
same,outcome,[6],inactive
same,outcome,[2],inactive
CC(C)C(=O)c1ccccc1,outcome,[1],inactive
same,outcome,[4],inactive
same,outcome,[2],inactive
CCCCCCCCOS(=O)(=O)O,outcome,[5],inactive
same,outcome,[6],inactive
same,outcome,[4],inactive
CC(C)Cc1ccc(C(C)C(=O)O)cc1 (centres undefined),outcome,[5],inactive
same,outcome,[6],inactive
same,outcome,[4],inactive
CC(=O)OC(C)(C)C,outcome,[5],inactive
same,outcome,[6],inactive
same,outcome,[4],inactive
c1ccc(Cc2ccccc2)cc1,outcome,[1],inactive
same,outcome,[6],inactive
same,outcome,[2],inactive
CC(C)(CO)CO,outcome,[5],inactive
same,outcome,[6],inactive
same,outcome,[4],inactive
same,outcome,[2],inactive
CCCO,outcome,[1],inactive
same,outcome,[6],inactive
same,outcome,[2],inactive
same,outcome,[3],inactive
CCCCCCOC(C)=O,outcome,[1],inactive
same,outcome,[6],inactive
same,outcome,[2],inactive
same,AC50,[3],24.9 µM (active)

# Source: PubChem BioAssay (EPA / NIEHS)
